High-throughput results: PubChem, several laboratories
CYP2C9 act – human CYP2C9 activators, primary screen, biochemical, luminescence | Cytochrome P450 2C9 (Homo sapiens), P11712 | recombinant CYP2C9, luciferin-H conversion; stronger effect = higher value; factor 1 = untreated enzyme, 0 = blocked | activation factor at 5 µM | 96,000 tested, 1.4% active | AID 1024, 2008;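 active = activation factor of 2 or more for CYP2C9 at a 5 µM dose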;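 also: 0 = sulfaphenazole-blocked wells and 1 = vehicle-only wells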
Target sequence (P11712 whole entry, looked up): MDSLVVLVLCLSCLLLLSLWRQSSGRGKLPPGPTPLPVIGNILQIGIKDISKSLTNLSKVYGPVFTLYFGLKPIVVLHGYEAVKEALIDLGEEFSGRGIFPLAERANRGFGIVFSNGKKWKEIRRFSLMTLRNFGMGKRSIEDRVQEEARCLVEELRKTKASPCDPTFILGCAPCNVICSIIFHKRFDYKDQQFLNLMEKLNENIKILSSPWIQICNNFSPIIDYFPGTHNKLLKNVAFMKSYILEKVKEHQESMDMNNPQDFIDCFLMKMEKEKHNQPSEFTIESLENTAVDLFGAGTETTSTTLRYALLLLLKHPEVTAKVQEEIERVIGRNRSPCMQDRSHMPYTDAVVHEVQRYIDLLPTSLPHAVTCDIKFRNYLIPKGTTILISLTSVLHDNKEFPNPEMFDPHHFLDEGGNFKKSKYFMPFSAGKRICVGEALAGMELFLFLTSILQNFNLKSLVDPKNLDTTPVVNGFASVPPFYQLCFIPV
CYP2C19 inh – blockers of cytochrome P450 2C19 activity – biochemical, luminescence, ADME assay, primary screen; P33261; CYP2C19 Supersomes, luciferin-H EGE luminescence, 30 min; inhibition, % at 5 µM; 96,000 tested, 21% active;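 active = CYP2C19 inhibition above a set limit at 5 µM in the primary screen, cut at about 50% in these data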;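 also: plate controls were negative control wells for no effect and 2.5 mM tranylcypromine positive control for full effect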
CYP2C9 inh – blockers of cytochrome P450 2C9 activity – biochemical, luminescence, ADME assay, primary screen. inhibition, % at 5 µM. CYP2C9 Supersomes, luciferin-H conversion. 96,000 tested, 20% active. AID 777, 2007. P11712;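 active = blocking of liver enzyme CYP2C9 beyond about 50% at 5 µM, limit read from the data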
PostGolgi yeast – phenotypic screen on post-Golgi transport, primary screen. post-Golgi transport phenotypic cell assay. inhibition, % at 10 µM. 98,000 tested, 0.9% active. AID 739, 2007;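 also: yeast cells grown in 1536-well plates; yeast grown about 18 h at 30C before absorbance read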
PostGolgi ctrl – growth inhibition of yeast control strain, primary screen, counter-screen for post-Golgi transport modulator project. efflux-deficient yeast background strain, growth absorbance A615, 16 h. inhibition, % at 10 µM. 98,000 tested, 5% active. AID 738, 2007
CYP2C19 activ – human CYP2C19 activators, primary screen, biochemical, luminescence | Cytochrome P450 2C19 (Homo sapiens), P33261 | recombinant CYP2C19, luciferin-H EGE luminescence; stronger effect = higher value; 0 = fully inhibited enzyme, 1 = untreated enzyme | 96,000 tested, under 10 active | activation factor at 5 µM;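 active = activation factor of at least 2 at 5 µM in the primary screen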;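 also: 0 = wells with 2.5 mM tranylcypromine and 1 = vehicle-only wells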
Numbers without * were called inactive; x = not tested or not shown. A selection: hits, their analogues and other compounds. The true share with any hit is near 32%. Rule as the data show it, unless noted: active = inhibition above about 30%; inactive = the rest.

SMILES	CYP2C9 act	CYP2C19 inh	CYP2C9 inh	PostGolgi yeast	PostGolgi ctrl	CYP2C19 activ
O=C(c1ccccc1)N(c1ccccc1)C1C=CS(=O)(=O)C1 (centres undefined)	0.8	25.1	17.4	5.0	-0.4	0.7
O=C(/C=C\Nc1cccc(F)c1)c1ccc2c(c1)OCO2	0.7	-3.7	31.0	-0.3	3.6	1
Fc1ccc(CSc2nnc(-c3cccs3)o2)cc1	0.3	77.7*	71.9*	-3.4	1.6	0.2
c1ccc(COc2ccc(OCCCNC3CCCC3)cc2)cc1	1	10.7	0.7	13.6	10.7	0.9
CCOCCCNC(=O)C1CCN(S(=O)(=O)N(CC(C)C)CC(C)C)CC1	0.7	22.6	30.0	-3.3	6.4	0.8
O=C(Oc1cccc(Br)c1)c1cccnc1	1.1	2.8	-9.7	12.0	33.5*	1
O=C(NCC1CCCO1)c1ccc(CS(=O)(=O)Cc2ccc(F)cc2)o1 (centres undefined)	0.7	5.3	31.0	-6.1	-1.3	0.9
CS(=O)(=O)Nc1ccccc1C(=O)c1ccccc1	1.2	61.4*	-19.3	-2.6	-0.5	0.4
CN(Cc1ccccc1)S(=O)(=O)c1cccc2cccnc12	3*	79.7*	-203.3	17.1	2.2	0.2
c1ccc(-c2cn3nc4c(nc3n2)CCCC4)cc1	0.7	80.8*	28.7	14.8	19.8	0.2
COC(=O)c1nn(-c2c(C)n(C)n(-c3ccccc3)c2=O)cc1O	0.9	1.8	12.2	-0.2	0.5	1
CCOc1ccc(-n2cnnn2)cc1S(=O)(=O)NC1CC1	1	2.8	3.5	-1.2	6.2	1
CC(=O)N1CCN=C1SCc1ccccc1	1	8.1	-3.8	-4.0	6.5	0.9
CCOCC(=O)Nc1cc(C(=O)OC)ccc1C(=O)OC	0.7	28.7	26.9	-0.8	-3.5	0.7
CCOC(=O)/C(C(C)=O)=C1\OC(=O)c2ccccc21	0.4	20.1	57.5*	1.9	-2.0	0.8
COc1ccccc1Nc1nc(-c2sc(NC(=O)c3cccc(Cl)c3)nc2C)cs1	0.5	27.9	49.4	-9.6	16.1	0.7
Cc1cc(Nc2ccc(F)cc2Cl)n2nc(C)nc2n1	1.2	-19.3	-19.5	10.8	31.7*	1.2
Cc1ccc(CCNC(=O)C2CCN(C(=O)c3sccc3-n3cccc3)CC2)cc1	0.7	34.2	32.2	-4.2	18.7	0.7
Cc1ccc2nc(-c3ccccn3)cc(C(=O)NC3CCN(C)CC3)c2c1	0.9	-3.4	11.1	20.1	1.1	1
CCOc1cccc(C(=O)Nc2nc(-c3ccc(S(=O)(=O)N4CCOCC4)cc3)cs2)c1	0.4	26.4	64.9*	-5.2	0.7	0.7
Cc1nc2nc(-c3ccccc3)cn2nc1C	0.8	52.3*	23.9	3.7	-3.9	0.5
CCOC(=O)C1=C(C)N=C2SC(C)C(=O)N2C1c1ccc(C(=O)OC)cc1 (centres undefined)	0.4	73.2*	58.4*	-4.5	-5.2	0.3
c1ccc(Cn2nnc3c(N4CCCC4)ncnc32)cc1	0.8	20.7	19.7	13.5	-3.5	0.8
O=C(Nc1ccc(F)cc1)c1cc(S(=O)(=O)Nc2ccc(F)cc2)cs1	0.1	76.9*	90.3*	24.9	7.0	0.2
CN(c1cccc(NC(=O)COc2ccccc2)c1)S(C)(=O)=O	1	18.8	4.6	0.0	-1.9	0.8
